Compound activity deposited in PubChem BioAssay by National Center for Advancing Translational Sciences (NCATS).
Rows were chosen to be rich in hits. Some 2.8% of all compounds tested hit in one or more screens of this group.
POLB inh: qHTS Assay for Inhibitors of DNA Polymerase Beta. Pol beta primer extension/strand displacement, fluorescence kinetic. Potency, µM (series often up to 114 µM), for inactives: at the highest dose activity change, negative = inhibition, hits mostly inhibitors. 340,000 compounds, 1.3% hits. AID 485314, 2010; note: potency is the fitted concentration of half-maximal effect; % is set by controls: 0 for no effect and ±100 for the full control effect
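Pol beta (10 nM) was preincubated with compound for 15 min at room temperature. The reaction was then started with 50 nM substrate and read immediately and after a further 10 min at room temperature.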
PI4K2A inh: qHTS for small molecular inhibitors of PI4K2A. 420,000 compounds, 0.13% hits. activity change, negative = inhibition, % at 76.9 µM. Phosphatidylinositol 4-kinase type 2-alpha (Homo sapiens), Q9BTU6. purified PI4K2A, ADP-Glo luminescence, 1 h; hits give low values. AID 1346378, 2018; in the data active = activity change below about -50%; inconclusive = mostly about -30% to -49%;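 note: -100% = wells without enzyme as full effect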
Target sequence (Q9BTU6 whole entry, looked up): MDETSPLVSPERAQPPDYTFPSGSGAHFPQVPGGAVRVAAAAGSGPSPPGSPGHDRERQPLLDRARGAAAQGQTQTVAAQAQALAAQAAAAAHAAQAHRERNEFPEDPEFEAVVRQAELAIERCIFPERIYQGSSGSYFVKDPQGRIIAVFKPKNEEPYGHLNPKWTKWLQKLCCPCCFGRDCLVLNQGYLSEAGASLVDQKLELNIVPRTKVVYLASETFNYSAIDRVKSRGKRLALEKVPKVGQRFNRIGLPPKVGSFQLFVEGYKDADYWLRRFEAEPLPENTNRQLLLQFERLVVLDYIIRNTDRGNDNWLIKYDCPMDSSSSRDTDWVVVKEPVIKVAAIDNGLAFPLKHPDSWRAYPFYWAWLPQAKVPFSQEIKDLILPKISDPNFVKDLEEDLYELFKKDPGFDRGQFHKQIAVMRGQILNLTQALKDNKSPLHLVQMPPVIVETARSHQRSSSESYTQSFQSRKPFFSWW
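PI4K2A activity was measured by ADP-Glo luminescence: enzyme (4 ug/mL stock) and phosphatidylinositol (1.2 mM stock) in Tris pH 7.5/MgCl2/EGTA/Triton X-100 buffer were reacted with ATP (300 microM stock) for one hour at ambient temperature.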
POLH inh: qHTS for Inhibitors of Polymerase Eta | AID 588591, 2011 | 390,000 compounds, 1.2% hits | recombinant Pol eta, fluorescent DNA replication assay | DNA polymerase eta (Homo sapiens), Q9Y253 | Potency, µM (highest dose often 114 µM), for the others: at the top dose activity change, negative = inhibition, hits mostly inhibitors; note: potency is the fitted concentration of half-maximal effect; % is set by controls: 0 for no effect and ±100 for the full control effect
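Pol eta at 10 nM preincubated with compounds 15 min at room temperature; reaction started with fluorescent substrate (50 nM final) and read kinetically at 0 and 10 min.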
POLK inh: qHTS for Inhibitors of Polymerase Kappa; 400,000 compounds, 0.53% hits; AID 588579, 2011; Potency, µM (highest dose often 107 µM), for inactives: at the top dose activity, negative = inhibition, usual class: inhibitors; purified Pol kappa, fluorescent DNA synthesis assay, 10 min; note: potency is the fitted concentration of half-maximal effect; % is set by controls: 0 for no effect and ±100 for the full control effect
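Kinetic fluorescence screen: compound preincubated 15 min RT with 10 nM enzyme; 50 nM substrate (final) initiates; reads at 0/10 min.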
Pol iota inh: qHTS for Inhibitors of Polymerase Iota; DNA polymerase iota (Homo sapiens), Q9UNA4; Pol iota fluorescent replication assay, 10 min; Potency, µM (highest dose often 115 µM), for inactives: at the highest dose activity, negative = inhibition, actives largely listed as inhibitors; 390,000 compounds, 1% hits; note: potency is the fitted concentration of half-maximal effect
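Fluorescent replication assay read twice, at 0 min and 10 min after adding 50 nM (final) substrate. Enzyme (10 nM) and compounds were first incubated 15 min at room temperature; enzyme-free buffer wells were negative controls.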
PI5P4K alpha inh: qHTS for Inhibitors of phosphatidylinositol 5-phosphate 4-kinase (PI5P4K). PI5P4Kalpha enzyme, ADP-Glo luminescence, 60 min; hits give low values. max response, %. 330,000 compounds, 1.2% hits. AID 652105, 2013; active = max response of -50% or lower; inconclusive = between -30% and -50%; inactive = -30% or higher; note: value at the top dose of about 77 µM; % is set by controls: 0 for no effect and ±100 for the full control effect
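Controls without substrate or without enzyme flank wells where PI5P4Kalpha converts substrate using 5 microM ATP (final). Incubation lasts 60 minutes at room temperature; ADP formed is read by ADP-Glo luminescence.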
Starred values were filed as active, the others as inactive; [ ] = dose if it differs, or a comment. Unless noted, calls come from the whole dose curve; as a rule, active = well fitted inhibition curve with a large enough effect; inconclusive = small, poorly fitted or top-dose-only effect, or another doubt; inactive = no such curve, though single readings can be large or run the other way.

What do the screens show for `CC/C(=N\NC(=O)c1ccccc1O)c1c(O)n(C2CCCCC2)c(=O)[nH]c1=O`?
POLB inh: 0%; PI4K2A inh: -3; POLH inh: -13%; POLK inh: -4%; Pol iota inh: 12%; PI5P4K alpha inh: -74*

What do the screens show for `CCOc1ccccc1N1C(=O)NC(=O)/C(=C/c2ccc3c4c(cccc24)CC3)C1=O`?
POLB inh: 39%; PI4K2A inh: -20; POLH inh: inconclusive; POLK inh: -5%; Pol iota inh: -8%; PI5P4K alpha inh: -64*

How did COc1cc2c(cc1O)[C@@H]1Cc3ccc(OC)c(O)c3CN1CC2 do in these assays?
PI4K2A inh: inconclusive; POLH inh: inconclusive; POLK inh: -5%; Pol iota inh: 10µM*; PI5P4K alpha inh: -2

How did CCOC(=O)N1C(C)CN(/[N+]([O-])=N/Oc2ccc([N+](=O)[O-])cc2[N+](=O)[O-])CC1C (stereo unspecified) do in these assays?
POLK inh: 4%; Pol iota inh: inconclusive

What do the screens show for `O=c1c2ccccc2nc(/C=C/c2cccnc2)n1Cc1ccccc1`?
POLB inh: 39%; PI4K2A inh: -10; POLH inh: inconclusive; POLK inh: -9%; Pol iota inh: 2.8µM*; PI5P4K alpha inh: 2

What do the screens show for `CC/C(=N\NC(=O)c1ccccc1)c1c(O)n(Cc2ccccc2)c(=O)[nH]c1=O`?
POLB inh: 1%; PI4K2A inh: -10; POLH inh: -7%; POLK inh: -7%; Pol iota inh: 0%; PI5P4K alpha inh: -85*

What do the screens show for `CCC(=O)C(CCN(C)C)(c1ccccc1)c1ccccc1`?
PI4K2A inh: 1

How did CCc1ccccc1N1C(=O)NC(=O)/C(=C\c2cc(C)n(C)c2C)C1=O do in these assays?
POLB inh: 8%; PI4K2A inh: -5; POLH inh: -8%; POLK inh: -6%; Pol iota inh: 51%; PI5P4K alpha inh: -1

Results for O=Cc1c(C(=O)O)n(Cc2ccc(Cl)cc2)c2ccccc12 ?
POLB inh: inconclusive; PI4K2A inh: 1; POLH inh: 50µM*; POLK inh: -16%; Pol iota inh: inconclusive; PI5P4K alpha inh: -16

Results for COc1cc(OC)c(NS(=O)(=O)c2cc(-c3cnc(C4CC4)o3)ccc2C)cc1Cl ?
POLB inh: -1%; PI4K2A inh: -3; POLH inh: -7%; POLK inh: -9%[60.1 µM]; Pol iota inh: inconclusive

Results for Cc1ccc(-n2c(O)c(C=NCc3ccco3)c(=O)[nH]c2=S)cc1C ?
POLB inh: inconclusive; PI4K2A inh: -10; POLH inh: inconclusive; POLK inh: 40µM*; Pol iota inh: 20µM*; PI5P4K alpha inh: -25

What do the screens show for `O=C1NC(=O)C(=Cc2ccc(-c3cc(Cl)ccc3[N+](=O)[O-])o2)C(=O)N1`?
POLB inh: inconclusive; PI4K2A inh: -14; POLH inh: inconclusive; POLK inh: -29%; Pol iota inh: inconclusive; PI5P4K alpha inh: -53*

Results for Cc1ccc(C)c(NC(=O)c2cc[n+](C)cc2)c1 ?
POLB inh: 45%; PI4K2A inh: 3; POLH inh: 2%; POLK inh: -8%; Pol iota inh: 106%; PI5P4K alpha inh: -4

How did OC[C@@H]1O[C@H](OC2[C@@H](O)[C@@H](O)[C@@H](O)O[C@@H]2CO)[C@H](O)[C@@H](O)[C@@H]1OC1O[C@H](CO)[C@@H](O)[C@H](O)[C@@H]1O (stereo partly specified) do in these assays?
POLK inh: 16%[60.1 µM]

How did Cc1ccccc1-n1c(O)c(/C=C/C=Nc2ccccc2)c(=O)[nH]c1=O do in these assays?
POLB inh: -3%; PI4K2A inh: 4; POLH inh: inconclusive; POLK inh: -14%; Pol iota inh: 79µM*; PI5P4K alpha inh: inconclusive

What do the screens show for `CCN(CC)CCCCN1c2ccccc2Oc2ccc(Cl)cc21`?
POLK inh: 10%[60.1 µM]

Results for CCCN1CCc2cc(O)cc3c2[C@H]1Cc1ccc(O)c(O)c1-3 ?
PI4K2A inh: -4; POLH inh: -8%; POLK inh: -10%[60.1 µM]; Pol iota inh: 14µM*; PI5P4K alpha inh: inconclusive

What do the screens show for `Cc1ccc(N2C(=O)NC(=O)/C(=C\c3cn(CC(=O)O)c4ccccc34)C2=O)cc1`?
POLB inh: 0%; PI4K2A inh: -14; POLH inh: inconclusive; POLK inh: -3%; Pol iota inh: 32µM*; PI5P4K alpha inh: -5

How did CON(C)C(=O)Nc1ccc(Br)cc1 do in these assays?
POLK inh: 16%[60.1 µM]

How did CC(=O)O.CC(=O)O.[Cd] do in these assays?
POLK inh: 10µM*

Results for O=c1[nH]c(=O)n(Cc2ccco2)c(O)c1C=NCCN1CCOCC1 ?
POLB inh: 8%; PI4K2A inh: -2; POLH inh: 10µM*; POLK inh: -24%; Pol iota inh: inconclusive; PI5P4K alpha inh: -20

What do the screens show for `COc1ccc(CN2Cc3cnnn3-c3ccccc3C2C#N)cc1` (stereo unspecified)?
PI4K2A inh: 4; POLH inh: -10%; POLK inh: -6%; Pol iota inh: inconclusive; PI5P4K alpha inh: -10

How did CCOC(=O)c1c(/N=C/C2C(=O)NC(=S)NC2=O)sc2c1CCC2 do in these assays?
POLB inh: 1%; PI4K2A inh: 4; POLH inh: 1%; POLK inh: -23%; Pol iota inh: 41%; PI5P4K alpha inh: -78*

What do the screens show for `O=c1c2ccccc2nc(CSc2ncnc3nc[nH]c23)n1-c1ccccc1`?
POLB inh: -26%; PI4K2A inh: 2; POLH inh: 6%; POLK inh: -21%; Pol iota inh: 18%
